PubChem BioAssay AID2806 (Sanford-Burnham Center for Chemical Genomics, 2010)
The whole screen tested about 330,000 compounds, of which about 660 (0.2%) were called active.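 The calls were made as follows: active = inhibition of at least 40% at 10 µM in the primary screen; inactive = the rest.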 The sample as a whole holds a higher share of actives than the screen did.

Tested on: intestinal alkaline phosphatase [Mus musculus]
Assay: mouse intestinal phosphatase enzyme inhibition – biochemical, luminescence, uHTS, primary screen (AID 2806);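 also: plate controls were DMSO with enzyme for no effect and no enzyme wells for full effect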
Conditions: purified mouse IAP, CDP-Star luminescence, 30 min; at 10 µM; stronger effect = higher value

inhibition, active:
O=c1[nH]c(=S)[nH]c2[nH]c(=S)[nH]c12 73.3%, COc1ccccc1-n1c(-c2cc(-c3ccco3)[nH]n2)n[nH]c1=S 57.8%, CCN(c1ccccc1)S(=O)(=O)c1ccc2[nH]c(=O)[nH]c2c1 52.1%, CCc1ccc(Nc2ncc3c(n2)CC(c2ccco2)CC3=O)cc1 (stereo unspecified) 41.4%, NS(=O)(=O)c1ccc(-c2ccc(/C=C3\SC(=O)NC3=O)o2)cc1 55.1%, Cc1ccc(Cc2cnc(N)s2)o1 50.5%

inhibition, inactive:
CC(=O)c1sc(N/N=C\c2ccc(C)cc2)nc1C 10.3%, O=C1C=C(c2cc(C(F)(F)F)cc(C(F)(F)F)c2)C[C@@H](c2ccc3c(c2)OCO3)C1 13.5%, NC(=O)c1ccc(Nc2ccc3c(c2)CCC3)c([N+](=O)[O-])c1 11.2%, O=C(O)c1ccccc1OCc1ccccc1Cl 6.6%, CN(C)N(C)C(=O)C(O)(c1ccccc1)c1ccccc1 2.1%, Cc1ccc(OCc2nnc(NC(=O)OCC(C)C)s2)cc1 0.4%, Cc1c(CC(=O)NCC(=O)NCC(=O)O)c(=O)oc2cc3oc4c(c3cc12)CCCC4 3.6%, CCOC(=O)c1c(C)[nH]c(C)c1C(=O)CSc1nc(N)cc(N)n1 2%, Nc1c(C(=O)c2cccs2)sc2nsc(SCCN3CCCCC3)c12 16.4%, CN(C(=O)CSc1nnc(N)s1)c1c(N)n(Cc2ccccc2)c(=O)[nH]c1=O 3.6%, COc1ccccc1CCNC(=O)c1c(C)nn(CC(C)C)c1Cl 6.5%, CC[C@]1(O)C[C@@H]2CN(CCc3c([nH]c4ccccc34)[C@@](C(=O)OC)(c3cc4c(cc3OC)N(C)[C@H]3[C@@](O)(C(=O)OC)[C@H](OC(C)=O)[C@]5(CC)C=CCN6CC[C@]43[C@@H]65)C2)C1 -16.7%, CCCCC(=O)Nc1ccc2c(c1)C(=O)NC2=O 7%, C[C@H](NC(=O)[C@@H]1Cc2ccccc2CN1C(=O)OC(C)(C)C)C(=O)NC1CCCC1 -2.7%, O=C(N1CCCCC1)N1CCN(C(=O)N2CCCCC2)CC1 -1.7%, Cc1ccccc1NC(=O)C1CCCN(C(=O)NCc2ccccc2)C1 (stereo unspecified) -10.1%, O=C(CCCN=C1NS(=O)(=O)c2ccccc21)OCC(=O)c1ccc(F)c(F)c1 -12.2%, CC(=O)Nc1ccc(S(=O)(=O)Nc2cc(C)cn(Cc3ccc(C)cc3)c2=O)cc1 4.9%, OCC(O)CN(c1ccccc1)c1ccccc1 (stereo unspecified) 0.3%, O=C(CN1CCN(C(=O)C2CCCO2)CC1)Nc1c(Cl)cccc1Cl (stereo unspecified) 3.1%
